Among all 3,200 compounds or so, about 300 (9.4%) showed activity. What follows is part of a selection rich in actives, with near analogues and random picks from the rest.
Tested on: A673/TR/shEF
Assay: cell viability (LOESS-normalised, relative to median of negative controls) (log2 ratio); higher = more viable cells (less compound effect), active = hit call of the paper (over 3 MAD below the median)
Conditions: treatment time: 72 h
Summary of the method: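 A673/TR/shEF Ewing sarcoma cells (1,500 per well, 384-well plates) were grown with or without doxycycline to induce EWS-FLI1 shRNA knockdown, starting 24 h before compounds. Library compounds at two or more concentrations, with DMSO controls, were added for three days. Cell viability was read by CellTiter-Glo luminescence on an Envision reader, then LOESS-corrected per plate, divided by the median of negative controls and log2-transformed. Hits were wells at least three median absolute deviations from the median of all screened wells.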

[1] = 0.25 µM, library screen: screen1, EWS-FLI1 expression: high (no doxycycline)
[2] = 0.25 µM, library screen: screen1, EWS-FLI1 expression: low (doxycycline-induced shRNA knockdown)
[3] = 2.5 µM, library screen: screen1, EWS-FLI1 expression: high (no doxycycline)
[4] = 2.5 µM, library screen: screen1, EWS-FLI1 expression: low (doxycycline-induced shRNA knockdown)
[5] = 0.025 µM, library screen: screen1, EWS-FLI1 expression: high (no doxycycline)
[6] = 0.025 µM, library screen: screen1, EWS-FLI1 expression: low (doxycycline-induced shRNA knockdown)
[7] = 25 µM, library screen: screen1, EWS-FLI1 expression: high (no doxycycline)
[8] = 25 µM, library screen: screen1, EWS-FLI1 expression: low (doxycycline-induced shRNA knockdown)
[9] = 0.103 µM, library screen: screen3, EWS-FLI1 expression: high (no doxycycline)
[10] = 0.103 µM, library screen: screen3, EWS-FLI1 expression: low (doxycycline-induced shRNA knockdown)
[11] = 0.308 µM, library screen: screen3, EWS-FLI1 expression: high (no doxycycline)
[12] = 0.308 µM, library screen: screen3, EWS-FLI1 expression: low (doxycycline-induced shRNA knockdown)
[13] = 0.926 µM, library screen: screen3, EWS-FLI1 expression: high (no doxycycline)
[14] = 0.926 µM, library screen: screen3, EWS-FLI1 expression: low (doxycycline-induced shRNA knockdown)
[15] = 2.8 µM, library screen: screen3, EWS-FLI1 expression: high (no doxycycline)
[16] = 2.8 µM, library screen: screen3, EWS-FLI1 expression: low (doxycycline-induced shRNA knockdown)
[17] = 8.3 µM, library screen: screen3, EWS-FLI1 expression: high (no doxycycline)
[18] = 8.3 µM, library screen: screen3, EWS-FLI1 expression: low (doxycycline-induced shRNA knockdown)
[19] = 25 µM, library screen: screen3, EWS-FLI1 expression: high (no doxycycline)
[20] = 25 µM, library screen: screen3, EWS-FLI1 expression: low (doxycycline-induced shRNA knockdown)
[21] = 0.25 µM, library screen: screen2, EWS-FLI1 expression: high (no doxycycline)
[22] = 0.25 µM, library screen: screen2, EWS-FLI1 expression: low (doxycycline-induced shRNA knockdown)
[23] = 2.5 µM, library screen: screen2, EWS-FLI1 expression: high (no doxycycline)
[24] = 2.5 µM, library screen: screen2, EWS-FLI1 expression: low (doxycycline-induced shRNA knockdown)

Measured: cell viability (log2)

CC(C(=O)O)N1C(=O)C(=Cc2cccnc2)SC1=S (configuration not stated)
inactive: [1] -0.0281 | [2] 0.0107 | [3] 0.0923 | [4] -0.0695

C=CC1=C(C)/C(=C/c2[nH]c(Cc3[nH]c(/C=C4\NC(=O)C(C)=C4C=C)c(C)c3CCC(=O)O)c(CCC(=O)O)c2C)NC1=O
inactive: [1] 0.0132 | [2] 0.0277 | [3] 0.0983 | [4] 0.128

S=c1[nH]nc(COc2ccc(Cl)cc2Cl)n1-c1ccccc1
inactive: [1] 0.00963 | [2] 0.148 | [3] 0.0937 | [4] 0.0872

C[C@@H]1CC[C@@]2(OC1)O[C@H]1C[C@H]3[C@@H]4CC[C@H]5C[C@@H](O)CC[C@]5(C)[C@H]4CC(=O)[C@]3(C)[C@H]1[C@@H]2C
inactive: [1] 0.102 | [2] -0.00894 | [3] 0.127 | [4] 0.0766

Nc1ncc2[nH]cnc2n1
inactive: [5] 0.156 | [6] 0.0178 | [1] 0.22 | [2] 0.0137 | [4] 0.025 | [7] -0.0198 | [8] 0.0477
active: [3] -0.0954

Nc1ncnc2nc[nH]c12
inactive: [9] -0.0276 | [10] 0.0358 | [1] -0.00904 | [2] 0.112 | [11] 0.0266 | [12] 0.0376 | [13] 0.0356 | [14] 0.0359 | [3] 0.0839 | [4] 0.087 | [15] -0.0229 | [16] 0.045 | [17] -0.016 | [18] 0.0209 | [19] 0.0262 | [20] 0.0745

Nc1nc(OCc2ccccc2)c2[nH]cnc2n1
inactive: [21] 0.21 | [22] 0.111 | [23] 0.106 | [24] 0.0266

CN1CCC[C@@H]1c1cccnc1
inactive: [21] 0.0881 | [22] 0.0848 | [23] 0.112 | [24] 0.123

C[C@H](C[C@@H](O)[C@@H]1OC1(C)C)[C@@H]1CC[C@]2(C)C3=CC[C@H]4C(C)(C)C(=O)CC[C@]4(C)[C@H]3CC[C@@]12C
inactive: [1] 0.0762 | [2] 0.064 | [3] 0.0491 | [4] 0.136

CNc1ncnc2c1ncn2[C@@H]1O[C@H](CO)[C@@H](O)[C@H]1O
inactive: [21] 0.104 | [22] 0.0674 | [23] 0.0505 | [24] 0.098

Nc1ncnc2c1c(I)cn2[C@@H]1O[C@H](CO)[C@@H](O)[C@H]1O
active: [3] -1.08 | [4] -0.349 | [7] -2.42 | [8] -2.11
inactive: [5] 0.145 | [6] -0.151 | [1] -0.0341 | [2] -0.172

Nc1nc(F)nc2c1ncn2[C@@H]1O[C@H](CO)[C@@H](O)[C@@H]1O
inactive: [9] -0.0149 | [10] 0.0418 | [11] 0.0122 | [12] 0.0299 | [13] -0.0547 | [14] 0.0332 | [15] 0.0695 | [16] 0.0196 | [17] 0.023 | [18] 0.0649 | [19] 0.0762 | [20] 0.0699

Nc1ncnc2c1ncn2[C@@H]1O[C@H](CO)[C@@H](O)[C@@H]1O
inactive: 0.025 µM, library screen: screen2, EWS-FLI1 expression: high (no doxycycline) 0.125 | 0.025 µM, library screen: screen2, EWS-FLI1 expression: low (doxycycline-induced shRNA knockdown) 0.0247 | [9] 0.0965 | [10] 0.0781 | [21] 0.146 | [22] 0.0437 | [11] 0.134 | [12] 0.0881 | [13] 0.113 | [14] 0.0711 | [23] 0.229 | [24] 0.0883 | [15] 0.122 | [16] 0.114 | [17] 0.0774 | [18] 0.127 | 25 µM, library screen: screen2, EWS-FLI1 expression: high (no doxycycline) 0.0602 | 25 µM, library screen: screen2, EWS-FLI1 expression: low (doxycycline-induced shRNA knockdown) 0.0701 | [19] 0.0148 | [20] 0.128

Nc1ncnc2c1ncn2C1OC(C(=O)NC2CC2)C(O)C1O (configuration not stated)
inactive: [21] 0.208 | [22] 0.0695 | [23] 0.136 | [24] 0.0888

Nc1nccc2c1ncn2[C@@H]1O[C@H](CO)[C@@H](O)[C@H]1O
inactive: [21] 0.199 | [22] 0.0735 | [23] 0.0748 | [24] 0.125

Nc1ncnc2c1ncn2C1CCCC1
inactive: [21] 0.222 | [22] 0.00723 | [23] 0.162 | [24] 0.101

Nc1ncnc2c1ncn2C1CCCO1 (configuration not stated)
active: [21] -0.183 | [22] -0.136 | [23] -0.771 | [24] -0.568

Nc1ncnc2c1ncn2[C@@H]1O[C@H](CO)[C@@H](O)[C@H]1O
inactive: [9] 0.0648 | [10] 0.118 | [1] 0.105 | [2] 0.0646 | [22] 0.0787 | [11] 0.108 | [12] 0.149 | [13] 0.0961 | [14] 0.106 | [3] 0.129 | [4] 0.198 | [23] 0.141 | [24] 0.177 | [15] 0.133 | [16] 0.0552 | [17] 0.0565 | [18] 0.0635 | [19] 0.137 | [20] 0.158
active: [21] -0.195

Reference: the supplement of paper PMC6089552
